According to PubChem BioAssay (NCI):
Where “and” joins values, the source holds several entries; their conditions need not be identical. Equal values may be shown once. About 79,000 compounds went through this panel and 15% of them were active in at least one assay; those are over-represented in the sample as a whole. A structure can be active in one record and inactive in another. Calls of active or inactive are those of the source. Cut-off read from the data, not from the text of the source: active = growth inhibition above about 70%; inactive = the rest.

Columns and labels:
[1] = NCI Yeast Anticancer Drug Screen. Data for the rad50 strain (AID 155);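 note: 0% = growth of vehicle-only cultures of the same strain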; settings: S. cerevisiae rad50 strain growth inhibition, stronger effect = higher value
Outline: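 DNA repair mutant yeast, compound exposure, growth read-out; inhibition is taken relative to vehicle.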

[2] = NCI Yeast Anticancer Drug Screen. Data for the mec2-1 strain (AID 157); settings: S. cerevisiae mec2-1 strain, stronger effect = higher value
Outline: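 Test agents were screened against the mec2-1 yeast strain, with defined DNA repair or cell cycle alteration. Growth was scored as inhibition against vehicle-only controls.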

[3] = NCI Yeast Anticancer Drug Screen. Data for the sgs1 mgt1 strain (AID 161);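 note: 0% = growth of cultures given vehicle only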; settings: S. cerevisiae sgs1 mgt1 strain, stronger effect = higher value
Outline: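 Genetically altered yeast, compound exposure, growth inhibition relative to vehicle.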

[4] = NCI Yeast Anticancer Drug Screen. Data for the cln2 rad14 strain (AID 165);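 note: 0% = growth equal to vehicle treated cultures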; settings: S. cerevisiae cln2 rad14 strain, stronger effect = higher value
Outline: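 Growth of compound-exposed yeast (cln2 rad14 genotype) measured and expressed as inhibition relative to vehicle.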

[5] = NCI Yeast Anticancer Drug Screen. Data for the bub3 strain (AID 167); settings: S. cerevisiae bub3 mutant strain, stronger effect = higher value
Outline: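 In this screen, a yeast mutant lacking normal mitotic checkpoint function is challenged with compound. Relative growth versus vehicle gives the inhibition value.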

[6] = NCI Yeast Anticancer Drug Screen. Data for the mlh1 rad18 strain (AID 175); settings: S. cerevisiae mlh1 rad18 strain growth inhibition, stronger effect = higher value
Outline: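 In this whole-cell yeast screen, a strain with altered DNA damage repair is challenged with compound, and its growth is measured against matched vehicle-treated controls.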

[7] = at 5.0 µM (retest, dose inferred, filed as 0.5)
[8] = at 50.0 µM (retest, dose inferred, filed as 5.0)

SMILES	growth inhibition [1, 7]	growth inhibition [1, 8]	growth inhibition ([1]; at 50.0 µM)	growth inhibition [2, 7]	growth inhibition [2, 8]	growth inhibition ([2]; at 50.0 µM)	growth inhibition [3, 7]	growth inhibition [3, 8]	growth inhibition ([3]; at 50.0 µM)	growth inhibition [4, 7]	growth inhibition [4, 8]	growth inhibition ([4]; at 50.0 µM)	growth inhibition [5, 7]	growth inhibition [5, 8]	growth inhibition ([5]; at 50.0 µM)	growth inhibition [6, 7]	growth inhibition [6, 8]	growth inhibition ([6]; at 50.0 µM)
CCC1CC2C3Cc4ccc(OC)c(O)c4C2(CCN3C)CC1=O (stereo unspecified)	6% (inactive)	3% (inactive)	-6.45% (inactive)	-12% (inactive)	-2% (inactive)	-6% (inactive)	19% (inactive)	9% (inactive)	-8% (inactive)	14% (inactive)	11% (inactive)	-5.3% (inactive)	24% (inactive)	19% (inactive)	-1.25% (inactive)	9% (inactive)	9% (inactive)	-7.5% (inactive)
O=C1c2ccccc2[Se](=O)N1c1ccccc1 (stereo unspecified)	50% (inactive)	96% (active)	93.1% (active)	61% (inactive)	99% (active)	93.9% (active)	23% (inactive)	96% (active)	93% (active)	45% (inactive)	98% (active)	91.7% (active)	72% (active)	99% (active)	90.8% (active)	83% (active)	98% (active)	90.8% (active)
Nc1ccc(Cl)cc1C(=O)c1ccccc1Cl	-3% (inactive)	99% (active)	97.4% (active)	-3% (inactive)	99% (active)	97.2% (active)	-2% (inactive)	99% (active)	97.5% (active)	-9% (inactive)	98% (active)	80.8% (active)	-12% (inactive)	99% (active)	87.5% (active)	-1% (inactive)	99% (active)	96.8% (active)
CCCCCCCCCCCCN=C(N)N	80% (active)	98% (active)	99.1% (active)	72% (active)	99% (active)	99.3% (active)	87% (active)	99% (active)	99% (active)	59% (inactive)	98% (active)	98.5% (active)	96% (active)	99% (active)	99.4% (active)	71% (active)	98% (active)	98.4% (active)
CC[C@@]1(O)CC(OC2CC(N3CCOCC3)C(O)C(C)O2)c2c(O)c3c(c(O)c2[C@H]1O)C(=O)c1cccc(O)c1C3=O (stereo partly specified)	96% (active)	98% (active)	59.3% (inactive)	36% (inactive)	99% (active)	51.2% (inactive)	63% (inactive)	99% (active)	49.4% (inactive)	31% (inactive)	99% (active)	97.3% (active)	24% (inactive)	99% (active)	99% (active)	52% (inactive)	98% (active)	51.1% (inactive)
CCCCS.[Hg]	99% (active)	94% (active)	98.9% (active)	99% (active)	96% (active)	99% (active)	99% (active)	94% (active)	99.1% (active)	97% (active)	93% (active)	98.7% (active)	99% (active)	93% (active)	98.8% (active)	99% (active)	94% (active)	99.2% (active)
NP(N)(=O)Nc1ccccc1	-1% (inactive)	-2% (inactive)	7.75% (inactive)	2% (inactive)	-2% (inactive)	-22.4% (inactive)	-1% (inactive)	-1% (inactive)	-23.9% (inactive)	0% (inactive)	-2% (inactive)	66.7% (inactive)	2% (inactive)	-6% (inactive)	-8% (inactive)	-2% (inactive)	0% (inactive)	3.6% (inactive)
C[N-]c1nnnn1C.[Au+].c1ccc([PH+](c2ccccc2)c2ccccc2)cc1	99% (active)	97% (active)	96.3% (active)	99% (active)	95% (active)	97.9% (active)	99% (active)	97% (active)	97% (active)	96% (active)	95% (active)	97.2% (active)	98% (active)	96% (active)	96% (active)	97% (active)	94% (active)	97% (active)
CC(=O)OC(C)(C)/C=C/C(=O)[C@](C)(O)[C@H]1[C@H](O)C[C@@]2(C)[C@@H]3CC=C4[C@@H](C[C@H](O)[C@H](O)C4(C)C)[C@]3(C)C(=O)C[C@]12C	15% (inactive)	98% (active)	92.1% (active)	52% (inactive)	99% (active)	93.5% (active)	13% (inactive)	98% (active)	93.3% (active)	43% (inactive)	98% (active)	91.1% (active)	65% (inactive)	99% (active)	91.5% (active)	55% (inactive)	98% (active)	91.8% (active)
S=C(S)N1CCCCC1	42% (inactive) and 15% (inactive)	57% (inactive) and 13% (inactive)	73.5% (active) and 45.1% (inactive) and 29.9% (inactive)	38% (inactive) and 19% (inactive)	60% (inactive) and 6% (inactive)	45.7% (inactive) and 90.3% (active) and 31.6% (inactive)	42% (inactive) and 15% (inactive)	99% (active) and 41% (inactive)	60.5% (inactive) and 97.8% (active) and 25.5% (inactive)	76% (active) and 3% (inactive)	99% (active) and -48% (inactive)	29.4% (inactive) and 33.2% (inactive) and 0.25% (inactive)	56% (inactive) and 0% (inactive)	90% (active) and -1% (inactive)	37.6% (inactive) and 99.3% (active) and -10.9% (inactive)	46% (inactive) and 31% (inactive)	56% (inactive) and 27% (inactive)	52.8% (inactive) and 70.8% (active) and 59.6% (inactive)
CC(=O)OC1C2(CC3N4C(=O)C5(CO)SSC4(CC31O)C(=O)N5C)OC(C)C(C)(C)C2=O (stereo unspecified)	67% (inactive)	99% (active)	90.2% (active)	80% (active)	100% (active)	93.2% (active)	68% (inactive)	97% (active)	92.8% (active)	64% (inactive)	99% (active)	88.6% (active)	71% (active)	99% (active)	91.5% (active)	83% (active)	99% (active)	91.2% (active)
S=C(S)N1CCOCC1	62% (inactive)	94% (active)	-11.9% (inactive)	50% (inactive)	84% (active)	28.1% (inactive)	37% (inactive)	82% (active)	42.7% (inactive)	-2% (inactive)	75% (active)	-23.9% (inactive)	45% (inactive)	86% (active)	98.3% (active)	60% (inactive)	88% (active)	19.5% (inactive)
O=[N+]([O-])c1cc(C(F)(F)F)cc2n[se]nc12	82% (active)	98% (active)	87.2% (active)	81% (active)	99% (active)	93.3% (active)	47% (inactive)	100% (active)	90.8% (active)	49% (inactive)	99% (active)	90.8% (active)	94% (active)	97% (active)	90.6% (active)	75% (active)	97% (active)	90.5% (active)
O=C1C(F)=C(N2CC2)C(=O)C(F)=C1N1CC1	99% (active)	99% (active)	91.7% (active)	100% (active)	99% (active)	94% (active)	100% (active)	99% (active)	91% (active)	100% (active)	99% (active)	91.5% (active)	98% (active)	99% (active)	92.8% (active)	99% (active)	99% (active)	91.5% (active)
CCCCN(CCCC)CCc1ccc(OC(=O)c2ccc(N)cc2)cc1	27% (inactive)	76% (active)	82.5% (active)	23% (inactive)	80% (active)	70.7% (active)	46% (inactive)	90% (active)	91.2% (active)	42% (inactive)	73% (active)	90.2% (active)	50% (inactive)	84% (active)	79% (active)	32% (inactive)	78% (active)	84.8% (active)
c1ccc(P(CC[As](c2ccccc2)c2ccccc2)CC[As](c2ccccc2)c2ccccc2)cc1	95% (active)	95% (active)	89% (active)	81% (active)	81% (active)	90.8% (active)	47% (inactive)	47% (inactive)	88.5% (active)	76% (active)	76% (active)	89.3% (active)	84% (active)	84% (active)	90.8% (active)	80% (active)	80% (active)	88.6% (active)
CN(CCO)CCO	18% (inactive)	86% (active)	6.55% (inactive) and -12.4% (inactive)	3% (inactive)	26% (inactive)	7.5% (inactive) and 36.6% (inactive)	5% (inactive)	43% (inactive)	-0.35% (inactive) and 15.9% (inactive)	1% (inactive)	21% (inactive)	-8.05% (inactive) and 58.9% (inactive)	1% (inactive)	6% (inactive)	-9.75% (inactive) and 30.8% (inactive)	10% (inactive)	38% (inactive)	-11.8% (inactive) and 21.9% (inactive)
